PubChem BioAssay (Tox21)
Values joined by “and” are separate entries in the source; they are usually repeats but may differ in a detail not shown here. Equal values may be shown once. A structure can be active in one record and inactive in another. Active and inactive are the calls of the source. A call without a number means that no potency is given here. Unless noted, the call rests on the fitted dose curve; in most records, active means well fitted curve in the direction sought with a large enough effect in the repeat runs; inconclusive means weak or mixed curves; inactive means no such curve, though single readings can be large; an effect the other way counts as inactive or inconclusive.

Columns and labels:
[1] = qHTS assay to identify small molecule antagonists of the thyroid receptor (TR) signaling pathway - cell viability counter screen (AID 743064); further: nearly all actives have a fitted effect of over 50% in size; further: potency means the concentration at half of the fitted maximal effect
Procedure, shortened: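 Rat GH3 pituitary tumor cells stably expressing two TR response elements driving luciferase were plated, rested 4 h, then dosed with library compounds and T3 (1 nM final). After 23.5 h at 37 °C, CellTiter-Fluor was added for 30 min and fluorescence recorded.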

[2] = qHTS assay to identify small molecule antagonists of the thyroid receptor (TR) signaling pathway (AID 743065); further: nearly all actives have a fitted effect of over 55% in size; further: potency means the concentration at half of the fitted maximal effect
Procedure, shortened: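 GH3.TRE-Luc rat pituitary cells carrying two TR response elements driving luciferase were plated for 4 h, given compound plus 1 nM T3 (final), and incubated 23.5 h at 37 C. ONE-Glo luminescence measured reporter inhibition; CellTiter-Fluor fluorescence tracked cytotoxicity.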

[3] = tested on: thyroid hormone receptor (rat, GH3 cells); assay: qHTS assay to identify small molecule agonists of the thyroid receptor (TR) signaling pathway (AID 743066; calls by dose curve)
[4] = molecular target: Estrogen receptor (Homo sapiens) (UniProt P03372); assay: qHTS assay to identify small molecule antagonists of the estrogen receptor alpha (ER-alpha) signaling pathway (AID 743069; active means well fitted curve in the direction sought with a large enough effect in the signal ratio in the repeat runs, not every such curve was filed as active; inconclusive means weak or mixed curves, or effect the other way; inactive means no such curve, though single readings can be large or run the other way; the % refers to the signal ratio)
Procedure, shortened: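 HEK293 cells stably carrying an ER-alpha-UAS-bla beta-lactamase reporter were pre-cultured overnight in 2% charcoal-stripped FBS medium. Test compounds in DMSO were added together with 17beta-estradiol for 18 hr at 37C. Read-out was fluorescence after 2 hr with LiveBLAzer B/G FRET substrate at room temperature.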

[5] = qHTS assay to identify small molecule antagonists of the estrogen receptor alpha (ER-alpha) signaling pathway - cell viability counter screen (AID 743074; calls by dose curve; further: nearly all actives have a fitted effect of over 45% in size)
[6] = molecular target: Estrogen receptor (Homo sapiens) (UniProt P03372); assay: qHTS assay to identify small molecule agonists of the estrogen receptor alpha (ER-alpha) signaling pathway (AID 743075; calls by dose curve; further: potency means the concentration at half of the fitted maximal effect)
[7] = molecular target: Estrogen receptor (Homo sapiens) (UniProt P03372); assay: qHTS assay to identify small molecule agonists of the estrogen receptor alpha (ER-alpha) signaling pathway using the BG1 cell line (AID 743079); conditions: BG1Luc4E2 cells, ERE-luciferase agonist, 22 h; activation: at 70.3 µM (top of the series) unless noted; further: nearly all actives have a fitted effect of over 20% in size; further: potency means the concentration at half of the fitted maximal effect
[8] = qHTS assay to identify small molecule antagonists of the estrogen receptor alpha (ER-alpha) signaling pathway using the BG1 cell line - cell viability counter screen (AID 743081);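 further: compound given together with 17beta-estradiol as the ER stimulus; nearly all actives have a fitted effect of over 45% in size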
[9] = molecular target: Aromatase (Homo sapiens) (UniProt P11511); assay: qHTS assay to identify aromatase inhibitors (AID 743083); further: nearly all actives have a fitted effect of over 55% in size; further: potency means the concentration at half of the fitted maximal effect
[10] = qHTS assay to identify small molecule antagonists of the estrogen receptor alpha (ER-alpha) signaling pathway using the BG1 cell line (AID 743080; calls by dose curve;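 further: BG1 cells stimulated with 17beta-estradiol alongside compound; nearly all actives have a fitted effect of over 25% in size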)
Procedure, shortened: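 Quantitative HTS on the Tox21 10K library: BG1 cells with endogenous ER-alpha and ERE-luciferase reporter, 17beta-estradiol stimulation, 21.5 h compound exposure, luminescence endpoint with parallel fluorescence cytotoxicity counter-read.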

Aromatase (Homo sapiens), sequence (P11511 whole entry, looked up): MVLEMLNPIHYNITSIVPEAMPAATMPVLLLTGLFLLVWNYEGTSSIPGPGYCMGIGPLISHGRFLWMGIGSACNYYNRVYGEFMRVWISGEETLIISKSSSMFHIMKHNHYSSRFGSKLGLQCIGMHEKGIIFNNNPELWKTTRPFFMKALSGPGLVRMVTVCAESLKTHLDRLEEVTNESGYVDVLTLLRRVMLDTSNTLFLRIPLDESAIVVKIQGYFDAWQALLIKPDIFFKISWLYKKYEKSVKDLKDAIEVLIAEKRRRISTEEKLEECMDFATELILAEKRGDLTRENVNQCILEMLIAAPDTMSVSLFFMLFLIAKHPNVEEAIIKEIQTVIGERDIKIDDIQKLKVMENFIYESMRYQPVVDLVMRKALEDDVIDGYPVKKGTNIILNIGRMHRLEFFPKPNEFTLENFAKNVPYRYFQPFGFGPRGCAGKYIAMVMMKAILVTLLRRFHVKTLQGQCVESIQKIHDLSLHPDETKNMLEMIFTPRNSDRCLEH
Estrogen receptor (Homo sapiens), sequence (P03372 whole entry, looked up): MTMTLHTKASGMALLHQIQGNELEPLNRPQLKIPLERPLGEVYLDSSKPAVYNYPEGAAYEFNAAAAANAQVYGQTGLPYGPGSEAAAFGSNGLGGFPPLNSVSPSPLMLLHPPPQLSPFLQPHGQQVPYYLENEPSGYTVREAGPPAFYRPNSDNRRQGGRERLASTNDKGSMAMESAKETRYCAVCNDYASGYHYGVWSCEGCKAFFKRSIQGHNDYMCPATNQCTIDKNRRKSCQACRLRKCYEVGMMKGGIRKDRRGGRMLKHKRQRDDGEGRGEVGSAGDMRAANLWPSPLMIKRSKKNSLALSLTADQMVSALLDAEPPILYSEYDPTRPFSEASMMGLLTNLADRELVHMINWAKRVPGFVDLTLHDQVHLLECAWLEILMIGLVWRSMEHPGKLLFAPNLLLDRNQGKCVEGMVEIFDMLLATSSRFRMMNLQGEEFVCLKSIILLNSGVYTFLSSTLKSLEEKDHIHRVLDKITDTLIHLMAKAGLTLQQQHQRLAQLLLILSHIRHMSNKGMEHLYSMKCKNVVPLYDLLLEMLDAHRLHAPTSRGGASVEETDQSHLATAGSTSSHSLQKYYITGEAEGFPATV

| SMILES | Potency [1] | Potency [2] | Potency [3] | Potency [4] | Potency [5] | Potency [6] | Potency [7] | Potency [8] | Potency [9] | Potency [10] | activity change, negative = cytotoxic [1] | activity, negative = inhibition [4] | activation [7] |
| --- | --- | --- | --- | --- | --- | --- | --- | --- | --- | --- | --- | --- | --- |
| Cc1ccncc1 | inactive | inactive | inactive | inactive | inactive | inactive | inactive | inactive | inactive | – | – | – | – |
| COc1ccc(N)c(OC)c1 | inactive | inactive | inactive | inactive | inactive | inactive | inactive | inactive | inactive | – | – | – | – |
| CCCCC(=O)O | inactive | inactive | inactive | inactive | inactive | inactive | inactive and 49.1 µM (active) | inactive | inactive | inactive | – | – | – |
| Cc1cc(C)cc(O)c1 | inactive | inactive | inactive | inactive | inactive | inactive | inactive | inactive | inactive | – | – | – | – |
| CC(O)CNCC(C)O (stereo not given) | inactive | inactive | inactive | inactive | inactive | inactive | inactive | inactive | inactive | inactive | – | – | – |
| OCC(O)CS (stereo not given) | inactive | inactive | inactive | inactive | inactive | inactive | 11.9 µM (active) and inactive | inactive | inactive | – | – | – | – |
| CN=C(NC#N)NCCSCc1nc[nH]c1C | inactive | inactive | inactive | inactive | inactive | inactive | inactive | inactive | inactive | – | – | – | – |
| Nc1cccc(C(F)(F)F)c1 | inactive | inactive | inactive | inactive | inactive | inactive | inactive | inactive | inactive | – | – | – | – |
| C[Si](C)(C)N[Si](C)(C)C | inactive | inactive | inactive | inactive | – | 86.4 nM [inconclusive] (active) and inactive | inactive | inactive | inactive | – | – | – | – |
| COc1ccc([C@@H]2CC(=O)c3c(O)cc(O[C@@H]4O[C@H](CO[C@@H]5O[C@@H](C)[C@H](O)[C@@H](O)[C@H]5O)[C@@H](O)[C@H](O)[C@H]4O)cc3O2)cc1OC | inactive | inactive | inactive | inactive | inactive | inactive | inactive | inactive | inactive | – | – | – | – |
| CCOC(=O)c1ccc(O)cc1 | inactive | inactive | inactive | inactive | inactive | inactive | 23.7 µM (active) and 30.6 µM (active) | inactive | inactive | – | – | – | – |
| Nc1cccc(N)n1 | inactive | inactive | inactive | inactive | inactive | inactive | inactive | inactive | inactive | inactive | – | – | – |
| COc1c(Cl)ccc(Cl)c1C(=O)O | inactive | inactive | inactive | inactive | inactive | inactive | inactive | inactive | inactive | inactive | – | – | – |
| CCCCCCCC(=O)O | inactive | inactive | inactive | inactive | inactive | inactive | inactive | inactive | inactive | inactive | – | – | – |
| CC(C)=CCC/C(C)=C/C=O | inactive | inactive | inactive | inactive | inactive | inactive | inactive | inactive | inactive | – | – | – | – |
| C=CC(=O)NCOCCCC | inactive | inactive | inactive | inactive | inactive | inactive | inactive | inactive | inactive | – | – | – | – |
| O=C(NCC1CCCCN1)c1cc(OCC(F)(F)F)ccc1OCC(F)(F)F (stereo not given) | 29.8 µM (active) | 53.5 µM (active) | inactive | – | inactive | – | – | inactive | – | – | – | – | – |
| CC(=O)C(C)C | inactive | inactive | inactive | inactive | inactive | inactive | inactive | inactive | inactive | – | – | – | – |
| NC(N)=S | inactive | inactive | inactive | inactive | – | inactive | inactive | inactive | inactive | – | – | – | – |
| NC(=O)NC(N)=O | inactive | inactive | inactive | inactive | inactive | inactive | inactive | inactive | inactive | – | – | – | – |
| CCCCCCCCO | inactive | inactive | inactive | inactive | inactive | inactive | inactive | inactive | inactive | – | – | – | – |
| C=C(C)CC(C)(C)C | inactive | inactive | inactive | – | inactive | – | – | inactive | – | – | – | – | – |
| CCCCCCCCCCCCCC(=O)O | inactive | inactive | inactive | inactive | – | inactive | inactive | inactive | inactive | – | – | – | – |
| C=CC(C)(C)C | inactive | inactive | inactive | inactive | inactive | inactive | inactive | inactive | inactive | – | – | – | – |

| SMILES | Potency [1] | Potency [2] | Potency [3] | Potency [4] | Potency [5] | Potency [6] | Potency [7] | Potency [8] | Potency [9] | Potency [10] | activity change, negative = cytotoxic [1] | activity, negative = inhibition [4] | activation [7] |
| --- | --- | --- | --- | --- | --- | --- | --- | --- | --- | --- | --- | --- | --- |
| OC1CCCCC1 | inactive | inactive | inactive | inactive | inactive | inactive | inactive | inactive | inactive | – | – | – | – |
| CC(C)(CO)CO | inactive | inactive | inactive | inactive | inactive | inactive and 43.7 µM [activator] (active) | inactive | inactive | inactive | inactive | – | – | – |
| C1CCCNCC1 | inactive | inactive | inactive | inactive | inactive | inactive | inactive | inactive | inactive | inactive | – | – | – |
| OC[C@H]1O[C@@H](Oc2ccc(O)cc2)[C@H](O)[C@@H](O)[C@@H]1O | inactive | inactive | inactive | inactive | inactive | inactive | inactive | inactive | inactive | inactive | – | – | – |
| OB(O)O | inactive | inactive | inactive | inactive | inactive | inactive | inactive | inactive | inactive | inactive | – | – | – |
| Cc1ccccc1C=O | inactive | inactive | inactive | inactive | inactive | inactive | inactive | inactive | inactive | inactive | – | – | – |
| CCc1cccc(O)c1 | inactive | inactive | inactive | inactive | inactive | inactive | inactive | inactive | inactive | inactive | – | – | – |
| CCCCCCC(=O)O | inactive | inactive | inactive | inactive | inactive | inactive | inactive | inactive | inactive | – | – | – | – |
| COC(=O)CCCCC(=O)OC | inactive | inactive | inactive | inactive | inactive | inactive | inactive | inactive | inactive | inactive | – | – | – |
| O=Cc1ccc(CO)o1 | inactive | inactive | inactive | inactive | inactive | inactive | inactive | inactive | inactive | inactive | – | – | – |
| O=[N+]([O-])c1ccccc1C(F)(F)F | inactive | inactive | inactive | inactive | inactive | inactive | inactive | inactive | inactive | inactive | – | – | – |
| Cc1ccccc1Cl | inactive | inactive | inactive | inactive | inactive | inactive | inactive | inactive | inactive | inactive | – | – | – |
| CC(=O)OC(C)(C)C1CC=C(C)CC1 (stereo not given) | inactive | inactive | inactive | inactive | inactive | inactive | inactive and 54.5 µM (active) | inactive | inactive | – | – | – | – |
| O=C1CCCCCCCCCCC1 | inactive | inactive | inactive | inactive | inactive | inactive | inactive | inactive | inactive | – | – | – | – |
| CCCCCCCCC(=O)O | inactive | – | inactive | inactive | inactive | inactive | inactive | inactive | inactive | inactive | – | – | – |
| CCCCCCCCCCCC(=O)N(C)CC(=O)O | – | – | inactive | – | inactive | inactive | – | inactive | inactive | – | 15.6% [at 8.44 µM] (inactive) | -5.64% [at 6.71 µM] (inactive) | -3.44% [at 8.47 µM] (inactive) |
| N#CCC(=O)O | inactive | – | inactive | inactive | inactive | inactive | inactive | inactive | inactive | – | – | – | – |
| CCCCCNCCCCC | inactive | inactive | inactive | – | inactive | – | – | inactive | inactive | – | – | – | – |
| Clc1cccc(Cl)c1NC1=NCCN1 | inactive | inactive | inactive | – | inactive | – | – | inactive | inactive | – | – | – | – |
| CC(CN1c2ccccc2Sc2ccccc21)N(C)C (stereo not given) | 23.7 µM (active) and 5.5 µM (active) and 30.6 µM (active) | 26.6 µM (active) and 27.6 µM (active) and 61.1 µM (active) | inactive | – | – | – | – | inactive | inactive and 61.8 µM (active) | – | – | – | – |
| O=C(O)Cc1c[nH]c2ccccc12 | inactive | – | inactive | – | inactive | – | – | inactive | – | – | – | – | – |
| CC(=O)OCc1ccc2c(c1)OCO2 | inactive | inactive | inactive | – | inactive | – | – | inactive | inactive | – | – | – | – |
| COc1c2ccoc2cc2oc(=O)ccc12 | inactive | – | inactive | – | inactive | inactive | inactive | inactive | inactive | – | – | – | – |
